Results filed as inconclusive are left out. Entries that show only a call come without a potency. A number with no mark means an inactive call. The source made the active and inactive calls. Calls come from the whole dose curve; as a rule, active = well fitted cell-killing curve with a large enough effect; inconclusive = small, poorly fitted or top-dose-only effect, or effect the other way; inactive = flat fitted curve, though single readings scatter.
Potency is the fitted concentration of half-maximal effect.

The first experiment deals with Hek293T. Kind of experiment: Primary qHTS to identify gynecologic anti-cancer compounds using libraries of approved drugs and bioactive compounds (AID 1345084). Note: nearly all actives have a fitted effect of over 55% in size. The conditions noted are these: Gynecologic cancer cell panel viability, ATPlite luminescence, 48 h, control line for the selectivity index; series mostly up to 57.5 µM. A digest of the protocol:
(§1)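 Cell viability after 48 h drug treatment, ATPlite luminescence readout; five doses.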
As for `C=CC(=O)Nc1cc2c(Nc3ccc(F)c(Cl)c3)ncnc2cc1OCCCN1CCOCC1`, the Potency entry is “inactive”.

With `COC(=O)c1ccc2c(C(=Nc3ccc(N(C)C(=O)CN4CCN(C)CC4)cc3)c3ccccc3)c(O)[nH]c2c1`, the Potency entry is “inactive”.

Regarding `CCNC(=O)Nc1ccc2ncc(Nc3ccc(C)cc3)nc2n1`, the Potency result was “inactive”.

As for `COc1cc2c(Oc3ccc(-c4cnc(Nc5ccc(F)cc5)n(C)c4=O)cc3F)ccnc2cc1OCCCN1CCOCC1`, the Potency result was “inactive”.

As to `Nc1ncnc2c1c(-c1cnc3[nH]ccc3c1)nn2C1CCCC1`, the Potency was 7.94 µM (active).

As for `COC(=O)C1=C(C)NC(C)=C(C(=O)OCCN2CCN(C(c3ccccc3)c3ccccc3)CC2)C1c1cccc([N+](=O)[O-])c1` (stereo not drawn), the Potency result is “inactive”.

As to `CC1(O)CC(c2nc(-c3ccc4ccc(-c5ccccc5)nc4c3)c3c(N)nccn23)C1` (stereo not drawn), the Potency result was “inactive”.

Take `Cc1cn(-c2cc(NC(=O)c3ccc(C)c(Nc4nccc(-c5cccnc5)n4)c3)cc(C(F)(F)F)c2)cn1`: the Potency entry is “inactive”.

Regarding `Fc1cc(-c2cccc3ncc(-c4cnn(C5CCNCC5)c4)nc23)cc(F)c1CN1CCOCC1`, the Potency result is “inactive”.

As to `O=C(c1ccc(Nc2nccc(-c3cc4ccccc4s3)n2)cc1)N1CCC(N2CCCC2)CC1`, the Potency result was “inactive”.

Turning to `CC(=O)c1c(C)c2cnc(Nc3ccc(N4CCNCC4)cn3)nc2n(C2CCCC2)c1=O`, the activity change, negative = cytotoxicity is 25.4% [at 6.55 µM].

Regarding `OCc1ccc(-c2ccc(-c3ccc(CO)s3)o2)s1`, the Potency was 1.41 µM (active).

For `Cc1nc(N)ncc1-c1nc(N2CCOCC2)c2sc(C(C)(C)O)cc2n1`, the Potency was 3.16 µM (active).

For `O=C(Nc1cc(C(F)(F)F)cc(C(F)(F)F)c1)c1cc(Cl)ccc1O`, the Potency is 2.51 µM (active).

For the molecule `CS(=O)(=O)N1CCN(Cc2cc3nc(-c4cccc5[nH]ncc45)nc(N4CCOCC4)c3s2)CC1`, the Potency is 2.51 µM (active).

In the case of `Cn1cc(-c2ccncc2)c(-c2ccc(OCc3ccc4ccccc4n3)cc2)n1`, the Potency result was “inactive”.

Take `COC(=O)Nc1ccc(-c2nc(N3CCOCC3)c3cnn(C4CCN(Cc5cccnc5)CC4)c3n2)cc1`: the Potency was 2.24 µM (active).

`Cc1cc(Nc2cc(CN3CCOCC3)c3nc(C)c(Cc4ccc(Cl)cc4F)n3n2)n[nH]1`: the Potency result was “inactive”.

For another experiment, the system named is JEG-3. The description is as above. Particulars: Gynecologic cancer cell panel viability, ATPlite luminescence, 48 h; series mostly up to 57.5 µM. A digest of the protocol: as §1
Turning to `C=CC(=O)Nc1cc2c(Nc3ccc(F)c(Cl)c3)ncnc2cc1OCCCN1CCOCC1`, the Potency entry is “inactive”.

Regarding `COC(=O)c1ccc2c(C(=Nc3ccc(N(C)C(=O)CN4CCN(C)CC4)cc3)c3ccccc3)c(O)[nH]c2c1`, the Potency entry was “inactive”.

Regarding `CCNC(=O)Nc1ccc2ncc(Nc3ccc(C)cc3)nc2n1`, the Potency result is “inactive”.

Regarding `COc1cc2c(Oc3ccc(-c4cnc(Nc5ccc(F)cc5)n(C)c4=O)cc3F)ccnc2cc1OCCCN1CCOCC1`, the Potency entry was “inactive”.

Turning to `COC(=O)C1=C(C)NC(C)=C(C(=O)OCCN2CCN(C(c3ccccc3)c3ccccc3)CC2)C1c1cccc([N+](=O)[O-])c1` (stereo not drawn), the Potency result is “inactive”.

In the case of `CC1(O)CC(c2nc(-c3ccc4ccc(-c5ccccc5)nc4c3)c3c(N)nccn23)C1` (stereo not drawn), the Potency entry was “inactive”.

`CC(=O)Nc1sc2c(c1-c1nc3ccccc3s1)CNC2`: the Potency entry is “inactive”.

Take `Cc1cn(-c2cc(NC(=O)c3ccc(C)c(Nc4nccc(-c5cccnc5)n4)c3)cc(C(F)(F)F)c2)cn1`: the Potency result was “inactive”.

Regarding `Nc1nc(Nc2ccc(S(N)(=O)=O)cc2)nn1C(=O)c1c(F)cccc1F`, the Potency entry was “inactive”.

`O=C(c1ccc(Nc2nccc(-c3cc4ccccc4s3)n2)cc1)N1CCC(N2CCCC2)CC1`: the Potency result is “inactive”.

For `CC(=O)c1c(C)c2cnc(Nc3ccc(N4CCNCC4)cn3)nc2n(C2CCCC2)c1=O`, the activity change, negative = cytotoxicity was -5.97% [at 6.55 µM].

As to `OCc1ccc(-c2ccc(-c3ccc(CO)s3)o2)s1`, the Potency entry is “inactive”.

As to `CC(=O)Nc1nc(C)c(-c2ccc(Cl)c(S(=O)(=O)NCCO)c2)s1`, the Potency entry was “inactive”.

Another experiment concerns OV90. Described as above. The conditions noted are these: Gynecologic cancer cell panel viability, ATPlite luminescence, 48 h; series mostly up to 57.5 µM. A digest of the protocol:
as §1
Regarding `C=CC(=O)Nc1cc2c(Nc3ccc(F)c(Cl)c3)ncnc2cc1OCCCN1CCOCC1`, the Potency entry is “inactive”.

Take `Cc1ccc(C(=O)Nc2ccc(CN3CCN(C)CC3)c(C(F)(F)F)c2)cc1C#Cc1cnc2cccnn12`: the Potency was 15.8 µM (active).

For `COc1cccc(-c2ccc(NC(=O)C3=C(C(=O)O)CCC3)c(F)c2)c1`, the Potency entry was “inactive”.

For `CCNC(=O)Nc1ccc2ncc(Nc3ccc(C)cc3)nc2n1`, the Potency entry was “inactive”.

As for `COc1cc2c(Oc3ccc(-c4cnc(Nc5ccc(F)cc5)n(C)c4=O)cc3F)ccnc2cc1OCCCN1CCOCC1`, the Potency result is “inactive”.

As to `Nc1ncnc2c1c(-c1cnc3[nH]ccc3c1)nn2C1CCCC1`, the Potency was 5.01 µM (active).

Take `COC(=O)C1=C(C)NC(C)=C(C(=O)OCCN2CCN(C(c3ccccc3)c3ccccc3)CC2)C1c1cccc([N+](=O)[O-])c1` (stereo not drawn): the Potency entry is “inactive”.

Regarding `COc1ccc(C(=O)CC2(O)C(=O)Nc3c(Cl)ccc(Cl)c32)cc1` (stereo not drawn), the Potency result is “inactive”.

Turning to `CC1(O)CC(c2nc(-c3ccc4ccc(-c5ccccc5)nc4c3)c3c(N)nccn23)C1` (stereo not drawn), the Potency entry is “inactive”.

With `CC(=O)Nc1sc2c(c1-c1nc3ccccc3s1)CNC2`, the Potency result was “inactive”.

Turning to `Cc1cn(-c2cc(NC(=O)c3ccc(C)c(Nc4nccc(-c5cccnc5)n4)c3)cc(C(F)(F)F)c2)cn1`, the Potency result is “inactive”.

For the molecule `O=C(Nc1nc2cccc(-c3ccc(CN4CCS(=O)(=O)CC4)cc3)n2n1)C1CC1`, the Potency result is “inactive”.

On to `O=C(c1ccc(Nc2nccc(-c3cc4ccccc4s3)n2)cc1)N1CCC(N2CCCC2)CC1`, for which the Potency entry is “inactive”.

For `CC(=O)c1c(C)c2cnc(Nc3ccc(N4CCNCC4)cn3)nc2n(C2CCCC2)c1=O`, the activity change, negative = cytotoxicity was 15% [at 6.55 µM].

Turning to `OCc1ccc(-c2ccc(-c3ccc(CO)s3)o2)s1`, the Potency is 3.16 µM (active).

For the molecule `Cc1nc(N)ncc1-c1nc(N2CCOCC2)c2sc(C(C)(C)O)cc2n1`, the Potency was 3.55 µM (active).

Turning to `Cc1cc(C(=O)N2CCN(c3cccc(Cl)c3)CC2)n(-c2ccccc2)n1`, the Potency result was “inactive”.

Take `O=C(Nc1cc(C(F)(F)F)cc(C(F)(F)F)c1)c1cc(Cl)ccc1O`: the Potency is 8.91 µM (active).

On to `Cn1cc(-c2ccncc2)c(-c2ccc(OCc3ccc4ccccc4n3)cc2)n1`, for which the Potency entry was “inactive”.

Regarding `COC(=O)Nc1ccc(-c2nc(N3CCOCC3)c3cnn(C4CCN(Cc5cccnc5)CC4)c3n2)cc1`, the Potency was 4.47 µM (active).

In the case of `COC(=O)Nc1nc2ccc(C(=O)c3ccc(F)cc3)cc2[nH]1`, the Potency result is “inactive”.

For the molecule `O=C(Cc1ccc(-c2ccc(OCCN3CCOCC3)cc2)cn1)NCc1ccccc1`, the Potency was 2.82 µM (active).
